Structures can show the parent of a compound that is named as a salt. ± gives the standard deviation of the averaged measurements.
Experiments:
Experiment in all cases: growth (OD600 after 10 h); higher = more growth (less inhibition)
[1] = system: E. coli TESEC Alr+ wild-type control; conditions: compound 0.1 mM; raw OD600 reference: median of DMSO wells 0.241, cell-free background 0.041
Experimental: (§1)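 TESEC Mtb Alr E. coli, or the Alr+ wild-type control, in 384-well plates with Prestwick library compounds at 0.1 mM and 1% DMSO, across arabinose induction levels of 1E3 to 1E7 nM. Growth is read as OD600 after 10 h at 37 °C in triplicate biological replicates.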

E. coli TESEC Mtb Alr [2] = conditions: compound 0.1 mM
Experimental: as §1

E. coli TESEC Mtb Asd = conditions: compound 0.1 mM
Experimental: (§2)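 TESEC E. coli strains in which the native enzyme is deleted and replaced by arabinose-inducible Mtb Asd, DapB, CysH or TrpD, each grown in its selective medium. Strains were screened against the Prestwick library at 0.1 mM and 1% DMSO in 384-well format at low and high arabinose induction. Growth is read as OD600 after 10 h in triplicate.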

E. coli TESEC Mtb DapB = conditions: compound 0.1 mM
Experimental: as §2

[3] = system: E. coli TESEC Alr+ wild-type control; conditions: compound 0.1 mM; raw OD600 reference: median of DMSO wells 0.49, cell-free background 0.052
Experimental: (§3)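 TESEC Mtb Alr E. coli (ΔaraC ΔtolC ΔentC Δalr ΔdadX, arabinose-inducible Mtb Alr) or the Alr+ wild-type control strain, grown in defined M9-fructose medium without D-alanine in 96-well plates with Prestwick library compounds at 0.1 mM and 1% DMSO. Low Alr induction is 0.1 µM arabinose and high induction is 10 mM arabinose.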

E. coli TESEC Mtb Alr [4] = conditions: compound 0.1 mM; remark: listed apart in the source
Experimental: as §3

[5] = arabinose 1000 nM, raw OD600 reference: median of DMSO wells 0.294, cell-free background 0.041
[6] = arabinose 10000 nM, raw OD600 reference: median of DMSO wells 0.264, cell-free background 0.041
[7] = arabinose 100000 nM, raw OD600 reference: median of DMSO wells 0.201, cell-free background 0.041
[8] = arabinose 1000000 nM, raw OD600 reference: median of DMSO wells 0.193, cell-free background 0.041
[9] = arabinose 10000000 nM, raw OD600 reference: median of DMSO wells 0.146, cell-free background 0.041
[10] = arabinose induction (level): High, raw OD600 reference: median of DMSO wells 0.331, cell-free background 0.041
[11] = arabinose induction (level): Low, raw OD600 reference: median of DMSO wells 0.417, cell-free background 0.041
[12] = arabinose induction (level): High, raw OD600 reference: median of DMSO wells […], cell-free background 0.041
[13] = arabinose induction (level): Low, raw OD600 reference: median of DMSO wells 0.227, cell-free background 0.041
[14] = arabinose 100 nM, raw OD600 reference: median of DMSO wells 0.413, cell-free background 0.052
[15] = arabinose 10000000 nM, raw OD600 reference: median of DMSO wells […], cell-free background 0.052

Row | SMILES | growth [1] | growth (E. coli TESEC Mtb Alr [2]; [5]) | growth (E. coli TESEC Mtb Alr [2]; [6]) | growth (E. coli TESEC Mtb Alr [2]; [7]) | growth (E. coli TESEC Mtb Alr [2]; [8]) | growth (E. coli TESEC Mtb Alr [2]; [9]) | growth (E. coli TESEC Mtb Asd; [10]) | growth (E. coli TESEC Mtb Asd; [11]) | growth (E. coli TESEC Mtb DapB; [12]) | growth (E. coli TESEC Mtb DapB; [13]) | growth [3] | growth (E. coli TESEC Mtb Alr [4]; [14]) | growth (E. coli TESEC Mtb Alr [4]; [15])
1 | CN(C)CCOC(C)(c1ccccc1)c1ccccn1 (stereo unspecified) [Doxylamine succinate] | 0.236 ± 0.0058 | 0.288 ± 0.016 | 0.249 ± 0.0028 | 0.19 ± 0.025 | 0.164 ± 0.0088 | 0.141 ± 0.0072 | 0.301 ± 0.028 | 0.374 ± 0.071 | 0.179 ± 0.019 | 0.206 ± 0.011 | 0.51 ± 0.06 | 0.41 ± 0.0066 | 0.353 ± 0.0099
2 | CC(=O)Nc1ccc(CC(=O)O)cc1 [Actarit] | 0.2349 ± 0.00093 | 0.291 ± 0.024 | 0.259 ± 0.0053 | 0.198 ± 0.015 | 0.217 ± 0.0053 | 0.136 ± 0.0042 | 0.291 ± 0.009 | 0.311 ± 0.097 | 0.183 ± 0.017 | 0.203 ± 0.025 | 0.574 ± 0.11 | 0.412 ± 0.011 | 0.342 ± 0.015
3 | Nc1nc2ccc(OC(F)(F)F)cc2s1 [Riluzole hydrochloride] | 0.176 ± 0.007 | 0.188 ± 0.0051 | 0.255 ± 0.0058 | 0.212 ± 0.007 | 0.262 ± 0.016 | 0.194 ± 0.0031 | 0.388 ± 0.01 | 0.208 ± 0.02 | 0.241 ± 0.005 | 0.241 ± 0.0089 | 0.439 ± 0.011 | 0.415 ± 0.014 | 0.419 ± 0.0084
4 | OC(c1cc(C(F)(F)F)nc2c(C(F)(F)F)cccc12)C1CCCCN1 (stereo unspecified) [Mefloquine hydrochloride] | 0.0408 ± 0.00093 | 0.0401 ± 0.0013 | 0.0392 ± 0.0005 | 0.0403 ± 0.00056 | 0.0392 ± 0.00017 | 0.0398 ± 0.00036 | 0.0511 ± 0.0036 | 0.055 ± 0.0046 | 0.0464 ± 0.00035 | 0.0483 ± 0.0032 | 0.04863 ± 0.00045 | 0.199 ± 0.23 | 0.0512 ± 0.00055
5 | CC12CC3CC(C)(C1)CC(N)(C3)C2 [Memantine Hydrochloride] | 0.161 ± 0.005 | 0.207 ± 0.007 | 0.237 ± 0.017 | 0.184 ± 0.0066 | 0.195 ± 0.019 | 0.175 ± 0.0048 | 0.256 ± 0.039 | 0.155 ± 0.011 | 0.165 ± 0.011 | 0.199 ± 0.0086 | 0.503 ± 0.12 | 0.398 ± 0.018 | 0.392 ± 0.018
6 | COC(=O)C1=C(C#N)NC(C)=C(C(=O)OC(C)C)C1c1cccc([N+](=O)[O-])c1 (stereo unspecified) [Nilvadipine] | 0.148 ± 0.0031 | 0.203 ± 0.014 | 0.2569 ± 0.001 | 0.164 ± 0.014 | 0.0883 ± 0.002 | 0.149 ± 0.033 | 0.16 ± 0.0063 | 0.325 ± 0.029 | 0.208 ± 0.019 | 0.214 ± 0.015 | 0.212 ± 0.16 | 0.429 ± 0.0067 | 0.06 ± 0.0039
7 | C[C@@H](c1ncncc1F)[C@](O)(Cn1cncn1)c1ccc(F)cc1F [Voriconazole] | 0.214 ± 0.013 | 0.267 ± 0.0077 | 0.252 ± 0.003 | 0.196 ± 0.038 | 0.154 ± 0.0053 | 0.147 ± 0.008 | 0.315 ± 0.062 | 0.285 ± 0.035 | 0.169 ± 0.015 | 0.201 ± 0.013 | 0.557 ± 0.1 | 0.412 ± 0.011 | 0.318 ± 0.012

Reference: the supplement of paper PMC9262897, “Low-cost anti-mycobacterial drug discovery using engineered E. coli” (Nature Communications, 2022)
